Abeta rescue: qHTS for compounds that reverse cellular toxicity of Amyloid beta (A-beta) peptide in yeast: Primary Screen. yeast expressing A-beta42, growth rescue, OD600, 48 h; response scale: 0% DMSO, 100% iron-clioquinol control. Potency, µM (titrated, usually from 46.1 µM), most hits filed as activators. actives 0.063% (n = 410,000); further: nearly all actives have a fitted effect of over 55% in size
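Yeast growth medium received pinned compounds, then yeast cells expressing toxic A-beta were added; plates incubated at 30 C for 48 hr. Growth read as absorbance at 600 nm, normalized to DMSO and equimolar FeCl3 plus clioquinol controls.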
FUS yeast rescue: qHTS for Suppressors of FUS Proteinopathy: Primary screen using FUS-linked yeast assay. S. cerevisiae FUS-expressing, growth rescue, OD600, 24 h. Potency, µM (titrated, usually from 76.6 µM), most hits filed as activators. actives 0.24% (n = 390,000). AID 1347120, 2019;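 further: plate controls were DMSO vehicle for no effect and reference control for full effect; nearly all actives have a fitted effect of over 55% in size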
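Quantitative HTS measuring growth restoration of FUS-toxic yeast. Galactose-induced cells (OD 0.005) were exposed 24hr at 30C to compounds at several concentrations, then absorbance at 600 nm was recorded.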
aSyn yeast inh: qHTS of alpha-syn Inhibitors; Potency, µM (top dose mostly 46.1 µM), for the others: at the highest dose growth rescue (activation), actives largely listed as activators; Yeast expressing alpha-synuclein, growth rescue, BacTiter-Glo, 24 h; actives 0.14% (n = 370,000); AID 652106, 2013; further: % of control where 0% means no effect; nearly all actives have a fitted effect of over 65% in size
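Galactose-induced alpha-syn yeast (OD600=0.02, raffinose-pregrown) + pinned cpd, 24 hr, 30 deg C; growth by BacTiter-Glo luminescence. Growth restoration scores as activation.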
TDP43 rescue: qHTS of TDP-43 Inhibitors | TDP-43 expressing yeast growth rescue, BacTiter-Glo, 24 h | Potency, µM (highest dose often 46.1 µM), without a hit: top-dose growth rescue (activation), most hits filed as activators | actives 1.8% (n = 410,000) | AID 652104, 2013; further: % of control where 0% means no effect; nearly all actives have a fitted effect of over 50% in size
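Yeast cells expressing TDP-43 under galactose induction are exposed to compounds for 24 hr at 30 deg C. BacTiter-Glo luminescence measures growth, so protective compounds score as activators.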
Starred values were filed as active, the others as inactive; i = inactive; ? = inconclusive; . = no result shown; [ ] = dose if it differs, or a comment. The list is not random: actives were taken first. Their share in the collection is about 2.1%. The call rests on the fitted dose curve; in most records, active means well fitted curve in the direction sought with a large enough effect; inconclusive means small, poorly fitted or top-dose-only effect, or another doubt; inactive means no such curve, though single readings can be large; an effect the other way counts as inactive or inconclusive. Potency means the concentration at half of the fitted maximal effect.

SMILES	Abeta rescue	FUS yeast rescue	aSyn yeast inh	TDP43 rescue
COc1ccc(Cl)cc1NC(=O)CSc1nnc(C)n2c1cc1occc12	i	i	.	38%
OC(c1cccc(Cl)c1)c1nc(-c2cccc3cccnc23)cs1 (stereo not drawn)	?	i	18µM*	?
Clc1ccc(C[n+]2csc3ccccc32)cc1	i	.	-11%	25µM*
Cc1c(Cl)cccc1NC(=O)CSc1cc(-c2ccccc2)ncn1	i	i	.	18%
O=C(CSc1ccc(Cl)cc1)N/N=C/c1ccc([N+](=O)[O-])o1	i	i	1%	13µM*
O=C(CCl)Nc1cccc(-c2cnc3ccccc3n2)c1	i	i	6%	13µM*
CCc1nc(Nc2cc(OC)ccc2OC)c2oc3ccccc3c2n1	i	i	-10%	0%
COc1cccc2sc(N3CCN(C(=O)C4COc5ccccc5O4)CC3)nc12 (stereo not drawn)	i	i	20%	?
COc1cccc(C(Nc2ccccc2)c2ccc3ccc(C)nc3c2O)c1 (stereo not drawn)	?	i	18µM*	22µM*
Cc1nn(C)c2c1c(C(F)(F)F)cc(=O)n2CC(=O)N1CCN(c2ccccc2F)CC1	i	?	.	22µM*
CCc1ccc2oc(C(=O)Nc3cc(Cl)ccc3OC)cc(=O)c2c1	i	i	.	9%
CN(C)CCN(Cc1ccccc1)S(=O)(=O)c1ccc(-c2cc(C(F)(F)F)on2)s1	i	i	.	14%
Cc1ccc(NC(=O)CN2C(=O)CSc3ccc(S(=O)(=O)N4CCCC4)cc32)c(C)c1	i	i	.	7%
CCOc1ccc2nc(N(Cc3cccnc3)C(=O)C3CCCCC3)sc2c1	i	i	.	?
COC(=O)C1=C(C)N(c2ccc(C(=O)OC)cc2)C(=O)C1	i	i	11%	12%
O=C(Oc1ccc(Cl)c2cccnc12)c1cccc([N+](=O)[O-])c1	i	.	2%	9%
COc1ccc(OCc2cc(=O)c3ccc4c(c3o2)C=CC(C)(C)O4)cc1OC	i	i	-3%	35µM*
O=C(CCc1c[nH]c2ccccc12)OCc1ccc(Br)cc1	i	i	3%	13µM*
Cc1ccc(C)c(N2CCN(C(=O)c3cc4sccc4n3C)CC2)c1	i	?	0%	14%
CCOc1ccc(S(=O)(=O)N2CCOCC2)cc1NC(=O)CCOc1ccc(C(C)(C)C)cc1	i	i	-3%	?
Cc1ccc(N2C(=O)C(c3c(C)[nH]n(-c4ccccc4)c3=O)(C(F)(F)F)C3=C2CC(C)(C)CC3=O)cc1 (stereo not drawn)	i	i	-11%	21%
O=C(O)c1ccc(-n2nc(C(F)(F)F)c3c2CCCC3)cc1	i	i	10%	16µM*
CCc1ccc(NC(=O)CCn2c(=O)c3cccn3c3ccccc32)cc1	i	?	-5%	13µM*
Cc1ccc(S(=O)(=O)NCc2c(Cl)cccc2Oc2ccccc2)cc1	i	i	6%	20µM*
Cc1nc(N2CCOCC2)c2c(C(=O)N3CCN(c4cccc(C(F)(F)F)c4)CC3)c(C)oc2n1	i	i	.	?
SMILES	Abeta rescue	FUS yeast rescue	aSyn yeast inh	TDP43 rescue
CCCCC[C@H](O)/C=C/C1C(=O)C=C[C@H]1C/C=C\CCCC(=O)OC (stereo partly drawn)	i	i	13%	28µM*
O=C(Oc1ccccc1/C=C\C(=O)c1cc2ccccc2o1)c1cccc(F)c1	i	i	1%	?
O=Cc1ccc(N2Cc3ccccc3C2)cc1	i	i	2%	3.2µM*
Nc1ccc2nc(-c3ccc(-c4nc5ccc(N)cc5[nH]4)cc3)[nH]c2c1	?	i	9%	14µM*
COc1ccc2sc(-c3ccccc3OC)c(-c3ccc(O)cc3)c2c1	i	?	-62%	-91%
CCOc1ccc(N=Nc2ccc(O)c3ncccc23)cc1	?	i	13µM*	?
COc1cc(OC)c2c(=O)cc(-c3ccccc3)oc2c1	i	i	-8%	35µM*
COc1ccccc1NC(=O)CSc1ccc(-c2cccs2)nn1	i	i	-18%	22µM*
CCc1ccc(-c2cc(C)no2)cc1S(=O)(=O)NCc1ccc(OC)cc1	i	?	.	?
CCC(C)CNC(=O)c1oc(=O)c2ccccc2c1-c1ccc(C)cc1 (stereo not drawn)	.	i	.	.
O=C(COc1ccc(F)cc1)NCC(c1ccc(Cl)cc1)N1CCCCC1 (stereo not drawn)	i	i	.	27%
COc1ccc(CCNC(=O)c2ccc3c(c2)N(Cc2ccccc2F)C(=O)c2ccccc2S3(=O)=O)cc1OC	i	20µM*	.	-19%
Cc1ccc(-c2noc(CSc3nnc(C)n3-c3ccc(C)cc3)n2)cc1	i	?	.	0%
Cc1ccc(C)c(N/N=C2\CCCNC2=O)c1	i	.	-17%	20µM*
O=C(c1ccco1)N1CCN(S(=O)(=O)c2cc(Cl)ccc2Cl)CC1	i	i	13%	18µM*
NC(=O)c1ccc(NC(=O)CSc2nnc(-c3ccccc3)n2-c2ccccc2)cc1	.	i	.	.
Fc1cccc(Cc2c(-c3cccc(Br)c3)nc3ccc(Cl)cn23)c1	i	i	-2%	25µM*
Cc1ccc(C(=O)NCC(=O)OCc2csc(-c3ccccc3)n2)cc1	i	i	-4%	15%
CCOCCCN(Cc1ccco1)S(=O)(=O)c1cc2c(cc1Cl)NC(=O)CO2	i	i	.	14%
Cc1cc(N2CCOCC2)nc(SCc2ccc(Cl)cc2Cl)n1	i	?	-6%	35µM*
Cc1cccc2sc(NC(=O)CCn3cccc3)nc12	?	i	-1%	?
CC1CC2(C)CC(C)C1(COC(=O)Nc1ccccc1)CO2 (stereo not drawn)	i	i	1%	35µM*
O=[N+]([O-])c1nn(-c2ccc3c(c2)OCCO3)n(O)c1=NC1CCCCC1	i	i	14%	7.9µM*
CN(C(=O)c1ccccc1OCc1ccc(Cl)cc1)c1ccccc1	i	i	1%	-5%
O=S(=O)(NCCc1ccccc1)c1ccc(Br)s1	i	i	5%	?
SMILES	Abeta rescue	FUS yeast rescue	aSyn yeast inh	TDP43 rescue
COc1ccc(C2C=C(c3ccccc3)Nc3nc(NC(=O)/C=C/c4ccc(Cl)cc4)nn32)cc1 (stereo not drawn)	i	i	.	0%[9.22 µM]
C[C@@H]1CN([C@H](C)CO)C(=O)c2cccc(NC(=O)NC3CCCCC3)c2O[C@@H]1CN(C)C(=O)Nc1ccc(C(F)(F)F)cc1	i	32µM*	-15%	14%
CC(=O)N(C)c1ccc(NC(=S)NC(=O)/C=C/c2ccco2)cc1	i	35µM*	3%	21%
CC(C)CNC(=O)OCc1cn(Cc2ccc(F)c(F)c2)nn1	.	i	.	.
O=C(C[n+]1ccccc1Br)c1ccc(Cl)cc1	.	.	0%	.
O=C(CCC(=O)OCc1ccc(C(=O)Oc2ccc(Cl)cc2)cc1)Nc1ccccc1	i	i	-4%	-3%
O=C(COC(=O)/C=C/c1ccccc1)NCc1ccco1	i	i	-4%	5%

Compound activity: PubChem BioAssay, National Center for Advancing Translational Sciences (NCATS)
